FUS suppressor = suppressors of FUS proteinopathy in yeast; S. cerevisiae FUS-expressing, growth rescue, OD600, 24 h; Potency, µM (series often up to 76.6 µM), usual class: activators; 390,000 tested, 0.24% active; also: nearly all actives have a fitted effect of over 55% in size
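Galactose (2%) drives FUS expression in yeast precultured in raffinose; seeding density OD 0.005. Test compounds incubated 24hr at 30C and 99% humidity before absorbance at 600 nm was measured.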
LDHA block = LDHA (human) enzyme inhibition; purified LDHA, NADH/diaphorase-resazurin fluorescence; active compounds read low; activity change, % (values are at about 110 or 230 µM); 480,000 tested, 0.15% active; AID 1347041; in the data active = activity change below about -30%; inconclusive = mostly about -25% to -30%
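LDH5 2 nM; NADH 0.06 mM, pyruvate 0.2 mM; 200 mM Tris pH 7.4, EDTA, Tween-20; 5 min RT. Detection: diaphorase 0.133 mg/mL + resazurin 37 µM, fluorescence ex540/em590 at 0 and 20 min; normalized to enzyme-free and DMSO wells.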
TDP-43 yeast inh = inhibitors of TDP-43 toxicity in yeast; TDP-43 expressing yeast growth rescue, BacTiter-Glo, 24 h; AID 652104; 410,000 tested, 1.8% active; Potency, µM (titrated, usually from 46.1 µM), actives largely listed as activators; also: nearly all actives have a fitted effect of over 50% in size
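In this qHTS, compounds that restore growth of yeast expressing TDP-43 appear as activators. Cells (OD600=0.02, galactose medium, raffinose-pregrown) are incubated with compound 24 hr at 30 deg C and growth is quantified by BacTiter-Glo.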
Abeta rescue = A-beta toxicity reversal in yeast | 410,000 tested, 0.063% active | Potency, µM (top dose mostly 46.1 µM), actives largely listed as activators | yeast expressing A-beta42, growth rescue, OD600, 48 h; response scale: 0% DMSO, 100% iron-clioquinol control; also: nearly all actives have a fitted effect of over 55% in size
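Yeast A-beta toxicity model in growth medium with pinned compounds, 48 h at 30 C; growth read as absorbance at 600 nm. Normalized to FeCl3/clioquinol equimolar mix (positive) and DMSO (negative).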
aSyn rescue = alpha-synuclein toxicity inhibition in yeast; Yeast expressing alpha-synuclein, growth rescue, BacTiter-Glo, 24 h; Potency, µM (top dose mostly 46.1 µM), most hits filed as activators; 370,000 tested, 0.14% active; AID 652106; also: nearly all actives have a fitted effect of over 65% in size
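Galactose-induced alpha-syn yeast (OD600=0.02, raffinose-pregrown) + pinned cpd, 24 hr, 30 deg C; growth by BacTiter-Glo luminescence. Growth restoration scores as activation.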
IDH1 R132H inh = human IDH1 R132H inhibition; O75874; IDH1-R132H enzyme, NADPH consumption, diaphorase/resazurin fluorescence; Potency, µM (series often up to 76.6 µM), usual class: inhibitors; 390,000 tested, 0.093% active; also: nearly all actives have a fitted effect of over 65% in size
Target sequence (O75874 whole entry R132H, stated change not applied): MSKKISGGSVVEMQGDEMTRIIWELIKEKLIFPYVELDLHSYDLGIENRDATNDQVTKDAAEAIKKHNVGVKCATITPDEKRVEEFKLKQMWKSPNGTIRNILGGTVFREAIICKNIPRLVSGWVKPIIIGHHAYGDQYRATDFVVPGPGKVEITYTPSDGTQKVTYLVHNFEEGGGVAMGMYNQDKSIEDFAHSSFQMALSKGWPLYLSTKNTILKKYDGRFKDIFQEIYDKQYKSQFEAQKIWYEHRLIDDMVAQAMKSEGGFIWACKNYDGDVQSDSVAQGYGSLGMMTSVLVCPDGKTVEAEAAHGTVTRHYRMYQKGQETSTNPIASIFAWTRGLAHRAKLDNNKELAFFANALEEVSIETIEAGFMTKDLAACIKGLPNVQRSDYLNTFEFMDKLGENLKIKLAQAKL
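IDH1-R132H (0.5 ug/mL dispensed) in pH 7.5 Tris buffer was preincubated 30 min with compound, then given a substrate mix of 0.016 mM NADPH and 2 mM alpha-KG for 80 min at room temperature; remaining NADPH was read by diaphorase/resazurin fluorescence.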
A number is an active result; . = inactive; ? = inconclusive; / = no result given. An excerpt weighted towards active compounds, which were near 2% of everything screened. Unless noted, calls follow the shape of the dose curve; as a rule, active = well fitted curve in the direction sought with a large enough effect; inconclusive = small, poorly fitted or top-dose-only effect, or another doubt; inactive = no such curve, though single readings can be large; an effect the other way counts as inactive or inconclusive.

SMILES	FUS suppressor	LDHA block	TDP-43 yeast inh	Abeta rescue	aSyn rescue	IDH1 R132H inh
CC1(C(=O)Nc2ccc3c(c2)OCCO3)CCN1C(=O)C/C=C/c1ccccc1 (stereo not given)	.	.	.	.	.	/
O=C(Nc1nccs1)c1ccc(CSc2ccccc2)o1	.	.	11µM	.	.	.
COc1ccc(-c2noc(CN(C(=O)C(C)Oc3ccc(C)cc3)C(C)C)n2)cc1 (stereo not given)	.	.	35.5µM	.	/	/
COc1ccc(OC)c(C2C(C(=O)c3ccc(C)o3)=C(O)C(=O)N2c2cc(C)on2)c1 (stereo not given)	31.6µM	.	.	.	.	.
O=C(OCc1cccc(Cl)c1)c1cc([N+](=O)[O-])ccc1N1CCOCC1	.	.	20µM	.	.	.
Cc1cccc(C2CCCN2S(=O)(=O)c2ccc(C(C)(C)C)cc2)c1 (stereo not given)	/	.	/	/	/	/
O=C(Nc1nnc(-c2ccc(Cl)cc2)o1)Nc1ccccc1Cl	.	.	.	.	.	.
C=CCC[C@@H](Cc1ccc(F)cc1)C(=O)OC[C@@H](Cc1c[nH]c2ccccc12)NC(=O)[C@@H](CC=C)CC(=O)N[C@H](CO)Cc1ccccc1	25.1µM	.	.	.	.	.
Cc1[nH]nc2c1-c1nc3ccccc3nc1C(C)(C)C2	.	.	22µM	.	.	.
C=CCn1c(SCc2ccc(Cl)cc2)nc2c1c(=O)n(C)c(=O)n2C	/	.	/	/	/	/
Cc1cccc(NC(=O)CSCC(=O)N(C)Cc2ccc(Cl)c(Cl)c2)c1	.	.	25µM	.	.	.
CS(=O)(=O)O/N=C1\CCCCC1c1ccc([N+](=O)[O-])cc1[N+](=O)[O-] (stereo not given)	.	.	.	.	.	.
N#CC(C(=O)NCc1ccccc1)C(=O)c1cccc(C(F)(F)F)c1 (stereo not given)	/	.	/	/	/	/
Cn1c(CN2CCOCC2)nnc1SCc1ccc(Br)cc1	/	.	/	/	/	/
CCN(CC)C(=O)OCc1c(-c2cccc(OC)c2)ncc2ccccc12	.	.	11µM	.	.	.
Clc1ccc(-c2nnc(C3CCCCC3)o2)cc1	.	.	11.2µM	.	.	.
COc1ccccc1C1=NN(C(=O)c2cccc(F)c2)C(c2ccc3nccnc3c2)C1 (stereo not given)	/	.	/	/	/	/
Nc1nnnn1/N=C/c1cc(Br)ccc1O	.	-46.9	.	.	.	.
Cc1ccc(-c2cnc(C3CC3)o2)cc1S(=O)(=O)Nc1ccccc1	.	.	32µM	.	?	.
COCC(=O)n1nc(NCc2ccccc2Cl)nc1NCc1ccccc1Cl	/	-49.0	/	/	/	/
O=C(NCc1ccco1)c1ccc(-c2ccc(F)c(F)c2)c2ccoc12	.	.	20µM	.	.	/
CC1CN(C(=O)Cc2n[nH]c(=O)c3ccccc23)CCO1 (stereo not given)	/	.	/	/	/	/
N#Cc1ccc(NC(=S)NC(=O)C2CC2)cc1	.	.	12.6µM	.	?	.
CCn1c(/C=C2/C(=O)N(C)c3ccccc32)nc2ccccc2c1=O	.	.	14µM	.	.	.
COc1ccc2c(c1)-c1nc(NC(=O)c3ccco3)sc1CC2	/	.	?	.	.	.
SMILES	FUS suppressor	LDHA block	TDP-43 yeast inh	Abeta rescue	aSyn rescue	IDH1 R132H inh
CCCCCC(C)NCc1sccc1C (stereo not given)	/	.	/	/	/	/
CSc1ccccc1NC(=O)N1CCCC(C(=O)c2ccc3c(c2)OCO3)C1 (stereo not given)	.	.	16µM	.	.	.
N#Cc1ccccc1NC(=O)COC(=O)c1cccs1	.	.	10µM	.	.	.
Oc1ccc(Br)cc1CNc1cccc2cccnc12	.	.	.	.	.	.
COc1cccc(-c2sc3ccc(OC)cc3c2C#CCC(C)O)c1 (stereo not given)	?	.	25µM	.	.	.
O=C(CCc1cc(Cl)no1)N(CCS(=O)(=O)N1CCCC1)Cc1ccncc1	/	.	/	/	/	/
COCCCN=C1NN=C(c2cc(C)n(Cc3ccccc3Cl)c2C)CS1	?	.	.	.	.	.
Cc1cc2c(s1)CCc1cc(C(=O)NC3CCCC3)sc1-2	/	.	/	/	/	/
Cc1ccc(-c2csc(-c3ccncc3)n2)cc1	.	.	?	.	.	.
O=C(O)C1Oc2ccccc2O1	/	.	/	/	/	/
